In PubChem BioAssay (NCATS):
Results filed as inconclusive are left out. Calls of active or inactive are those of the source. The call rests on the fitted dose curve; in most records, active means well fitted inhibition curve with a large enough effect; inconclusive means small, poorly fitted or top-dose-only effect; inactive means flat fitted curve, though single readings scatter.

What was measured:
[1] = system: PC49; assay: qHTS profiling for inhibitors of Plasmodium falciparum proliferation (AID 504749); further: potency means the concentration at half of the fitted maximal effect; conditions: P. falciparum in erythrocytes, SYBR Green DNA, 72 h; series mostly up to 28.7 µM
In short: (§1)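 SYBR Green fluorescence of parasite DNA, read after lysis and overnight dark incubation, measured growth over 72 h in erythrocyte culture at 0.3% parasitemia and 2.5% hematocrit. Data normalised to DMSO and 0.29 uM artemisinin, with plate-drift correction.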

[2] = system: SC27B; assay: as above; conditions: P. falciparum in erythrocytes, SYBR Green DNA, 72 h; series mostly up to 28.7 µM
In short: as §1

[3] = system: TAB109; assay: as above; conditions: P. falciparum in erythrocytes, SYBR Green DNA, 72 h; series mostly up to 28.7 µM
In short: as §1

[4] = system: TAB113; assay: as above; conditions: P. falciparum in erythrocytes, SYBR Green DNA, 72 h; series mostly up to 28.7 µM
In short: as §1

[5] = system: TAB165; assay: as above; conditions: P. falciparum in erythrocytes, SYBR Green DNA, 72 h; series mostly up to 28.7 µM
In short: as §1

[6] = system: W2; assay: as above; conditions: P. falciparum in erythrocytes, SYBR Green DNA, 72 h; series mostly up to 28.7 µM
In short: as §1

[7] = system: CRL-7250; assay: Cytotoxic Profiling of Annotated Libraries Using Quantitative High-Throughput Screening (AID 1296008); conditions: Five cell lines viability, CellTiter-Glo ATP luminescence, 48-72 h; stronger effect = lower value; on max response: on the % scale 0 is the no-effect control and ±100 the full control effect
In short: (§2)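 Cytotoxicity was measured as CellTiter-Glo ATP luminescence, read after 10 min at room temperature. Compound treatment of the cells lasted 48 or 72 hr at 37 degrees Celsius in a qHTS format.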

[8] = system: HEK293; assay: as above; conditions: Five cell lines viability, CellTiter-Glo ATP luminescence, 48-72 h; stronger effect = lower value
In short: as §2

[9] = system: HaCat; assay: as above; conditions: Five cell lines viability, CellTiter-Glo ATP luminescence, 48-72 h; stronger effect = lower value
In short: as §2

[10] = system: KB-3-1; assay: as above; conditions: Five cell lines viability, CellTiter-Glo ATP luminescence, 48-72 h, stronger effect = lower value
In short: as §2
Further: nearly all actives have a fitted effect of over 60% in size.

CC(=O)OCC(COC(C)=O)OC(C)=O
inactive: Potency [1] | Potency [2] | Potency [3] | Potency [4] | Potency [5] | Potency [6] | max response [7] -1.86% | max response [8] -3.97% | outcome [9]

CC(CN(C)C)C(C)(O)Cc1ccc(Cl)cc1 (stereo unspecified)
active: Potency [6] 2.39 µM
inactive: outcome [7] | max response [8] 3.34% | outcome [9] | max response [10] 6.05%

CC(C)CCCC(C)CCCC(C)CCCCC(C)CCCC(C)CCCC(C)C (stereo unspecified)
inactive: Potency [1] | Potency [2] | Potency [3] | Potency [4] | Potency [5] | Potency [6] | outcome [7] | max response [8] -6.17% | max response [9] -19.8%

O=C(Cn1ccnc1[N+](=O)[O-])NCCO
inactive: Potency [1] | Potency [2] | Potency [3] | Potency [4] | Potency [5] | Potency [6] | max response [7] 1.72% | outcome [8] | max response [9] 0.0021%

Nc1c2c(nc3c1CCC3)CCCC2
inactive: outcome [7] | max response [8] -2.02% | outcome [9] | max response [10] -0.45%
active: Potency [5] 11.2 µM

COc1ccccc1OC(=O)Oc1ccccc1OC
inactive: Potency [1] | Potency [2] | Potency [3] | Potency [4] | Potency [5] | Potency [6] | outcome [7] | max response [8] -4.48% | outcome [9]

NC(=O)c1ccc([N+](=O)[O-])cc1Cl
inactive: Potency [1] | Potency [2] | max response [7] 3.21% | max response [8] -0.167% | max response [9] -15.2%

CCCCCCCCCCCCCCCCCCO
inactive: Potency [1] | Potency [2] | Potency [3] | Potency [4] | Potency [5] | Potency [6] | max response [7] 0.886% | max response [8] -5.18% | max response [9] -4.21%

O=C(NCN1CCOCC1)c1cnccn1
inactive: Potency [1] | Potency [2] | Potency [3] | Potency [4] | Potency [5] | Potency [6] | max response [7] 3.76% | max response [8] 3.79% | outcome [9]

O=C(O)c1ccccc1C(=O)Nc1ccc(S(=O)(=O)Nc2nccs2)cc1
inactive: Potency [1] | Potency [2] | Potency [3] | Potency [4] | Potency [5] | Potency [6] | max response [7] -2.05% | outcome [8] | max response [9] -2.6%

CCCCOC(=O)c1ccc(N)cc1
inactive: Potency [1] | Potency [2] | Potency [3] | Potency [4] | Potency [5] | outcome [7] | max response [8] 4.63% | outcome [9]

CCc1cccc(CC)c1NC(=O)CN(CC(=O)O)CC(=O)O
inactive: Potency [1] | Potency [2] | Potency [3] | Potency [4] | Potency [5] | Potency [6] | max response [7] -19.6% | max response [8] -1.81% | max response [9] -2.45%

O=C1C(c2[nH]c3ccccc3c2O)=Nc2ccccc21
inactive: Potency [1] | max response [7] 1.26% | outcome [8] | outcome [9] | max response [10] 4.4%
active: Potency [5] 14.1 µM

O=C1c2ccccc2S(=O)(=O)N1CCCCN1CCN(c2ncccn2)CC1
inactive: Potency [1] | Potency [2] | Potency [3] | Potency [4] | Potency [5] | max response [7] -12.2% | max response [8] -4.06% | max response [9] -10.1%

COC(=O)c1cccnc1
inactive: Potency [2] | Potency [3] | Potency [4] | Potency [5] | Potency [6] | max response [7] -1.99% | outcome [8] | outcome [9]

Cc1c(Cn2ccnc2)c2ccccc2n1CCC(=O)O
inactive: Potency [1] | Potency [2] | Potency [3] | Potency [4] | Potency [5] | Potency [6] | max response [7] 0.62% | max response [8] 1.95% | outcome [9]

Cc1cc(O)cc(C)c1Cl
inactive: Potency [2] | max response [7] -1.3% | outcome [8] | outcome [9] | max response [10] 4.13%
active: Potency [6] 7.57 µM

C[C@@H]1O[C@@H](OC[C@H]2O[C@@H](Oc3c(-c4ccc(O)c(O)c4)oc4cc(O)cc(O)c4c3=O)[C@H](O)[C@@H](O)[C@@H]2O)[C@H](O)[C@H](O)[C@H]1O
inactive: Potency [1] | Potency [2] | Potency [3] | Potency [4] | Potency [5] | Potency [6] | max response [7] -4.29% | outcome [8] | max response [9] 2.78%

Cc1cc(OI)c(C(C)C)cc1-c1cc(C(C)C)c(OI)cc1C
active: Potency [4] 10 µM | Potency [6] 6.01 µM
inactive: outcome [7] | max response [8] 2.3% | outcome [9] | max response [10] 12.2%

COc1ccc(C(=O)N2CCN(CC(=O)N3CCOCC3)CC2)cc1
inactive: Potency [1] | Potency [2] | Potency [3] | Potency [4] | Potency [5] | Potency [6] | max response [7] 3.53% | max response [8] 4.6% | outcome [9]
